Out of some 5,500 compounds screened, about 2,000 (36%) were called active. Not shown: some 18% with an inconclusive outcome. Cut-off read from the data, not from the text of the source: active = normalized growth mostly below about 0.91 (no sharp cut-off); inconclusive = no clear call, values can overlap the other calls; inactive = mostly above about 0.92. Some of the results follow.
Assay: chemical genetic growth profiling, strain panel (AID 1159580);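 note: tested at 20 µM; growth read once vehicle control cultures reached saturation at 30 °C; 1 = growth at the plate median or of vehicle wells; lower values mean less growth of the strain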
Conditions: growth OD

Measured: normalized growth

CC[C@@]1(O)C(=O)OCc2c1cc1n(c2=O)Cc2cc3cc(O)ccc3nc2-1
inactive: S. cerevisiae deletion strains, locus YKL068W, hits give low values 0.996 | S. cerevisiae deletion strains, locus YKL085W, strain MDH1 (second series), hits give low values 1.01 | S. cerevisiae deletion strains, locus YKL085W, strain MDH1, hits give low values 1.01 | S. cerevisiae deletion strains, locus YKL160W, strain elf1, hits give low values 1.02 | S. cerevisiae deletion strains, locus YKL190W, strain CNB1, hits give low values 1.02 | S. cerevisiae deletion strains, locus YKR001C, strain vps1, hits give low values 1 | S. cerevisiae deletion strains, locus YKR026C, strain gcn3, hits give low values 0.997 | S. cerevisiae deletion strains, locus YKR091W, strain srl3, hits give low values 1.01 | S. cerevisiae deletion strains, locus YLL001W, strain dnm1, hits give low values 1 | S. cerevisiae deletion strains, locus YLL026W, hits give low values 1.02 | S. cerevisiae deletion strains, locus YLL041C, strain sdh2, hits give low values 1.02 | S. cerevisiae deletion strains, locus YLR027C, strain aat2, hits give low values 1 | S. cerevisiae deletion strains, locus YLR039C, strain RIC1, hits give low values 1.03 | S. cerevisiae deletion strains, locus YLR058C, strain SHM2, hits give low values 1.02 | S. cerevisiae deletion strains, locus YLR102C, strain apc9, hits give low values 0.992 | S. cerevisiae deletion strains, locus YLR113W, strain HOG1, hits give low values 0.942 | S. cerevisiae deletion strains, locus YLR221C, strain rsa3, hits give low values 0.966 | S. cerevisiae deletion strains, locus YLR258W, strain gsy2, hits give low values 1.03 | S. cerevisiae deletion strains, locus YLR262C, strain YPT6 (second series), hits give low values 0.984 | S. cerevisiae deletion strains, locus YLR262C, strain YPT6, hits give low values 1.04 | S. cerevisiae deletion strains, locus YLR268W, strain sec22, hits give low values 0.96 | S. cerevisiae deletion strains, locus YLR320W, strain mms22, hits give low values 0.884 | S. cerevisiae deletion strains, locus YLR330W, strain CHS5, hits give low values 1.02 | S. cerevisiae deletion strains, locus YLR342W, strain FKS1 (second series), hits give low values 0.995 | S. cerevisiae deletion strains, locus YLR342W, strain FKS1, hits give low values 1.01 | S. cerevisiae deletion strains, locus YLR357W, strain rsc2, hits give low values 1.03 | S. cerevisiae deletion strains, locus YLR370C, strain arc18, hits give low values 1.01 | S. cerevisiae deletion strains, locus YLR371W, strain rom2, hits give low values 0.994 | S. cerevisiae deletion strains, locus YLR384C, strain iki3, hits give low values 1.02 | S. cerevisiae deletion strains, locus YLR418C, strain cdc73, hits give low values 1.02 | S. cerevisiae deletion strains, locus YML016C, strain PPZ1, hits give low values 1.02 | S. cerevisiae deletion strains, locus YML120C, strain ndi1, hits give low values 0.995 | S. cerevisiae deletion strains, locus YML124C, strain tub3, hits give low values 0.983 | S. cerevisiae deletion strains, locus YMR058W, strain fet3, hits give low values 1.01 | S. cerevisiae deletion strains, locus YMR078C, strain ctf18, hits give low values 0.947 | S. cerevisiae deletion strains, locus YMR125W, strain sto1, hits give low values 1.03 | S. cerevisiae deletion strains, locus YMR129W, hits give low values 1.02 | S. cerevisiae deletion strains, locus YMR205C, strain PFK2, hits give low values 0.98 | S. cerevisiae deletion strains, locus YMR223W, strain ubp8, hits give low values 0.981 | S. cerevisiae deletion strains, locus YMR231W, strain pep5, hits give low values 1 | S. cerevisiae deletion strains, locus YMR263W, strain SAP30, hits give low values 1.03 | S. cerevisiae deletion strains, locus YMR307W, strain GAS1, hits give low values 1.03 | S. cerevisiae deletion strains, locus YNL067W, strain RPL9B, hits give low values 1.01 | S. cerevisiae deletion strains, locus YNL071W, strain lat1, hits give low values 1.02 | S. cerevisiae deletion strains, locus YNL128W, strain TEP1, hits give low values 1.02 | S. cerevisiae deletion strains, locus YNL183C, strain NPR1, hits give low values 0.91 | S. cerevisiae deletion strains, locus YNL209W, strain ssb2, hits give low values 1.03 | S. cerevisiae deletion strains, locus YNL233W, strain BNI4, hits give low values 1.01 | S. cerevisiae deletion strains, locus YNL248C, strain rpa49, hits give low values 1.03 | S. cerevisiae deletion strains, locus YNL271C, strain bni1, hits give low values 0.991 | S. cerevisiae deletion strains, locus YNL298W, strain CLA4, hits give low values 0.992 | S. cerevisiae deletion strains, locus YNL307C, strain MCK1, hits give low values 0.979 | S. cerevisiae deletion strains, locus YNL322C, strain KRE1 (second series), hits give low values 1.06 | S. cerevisiae deletion strains, locus YNL322C, strain KRE1, hits give low values 1.01 | S. cerevisiae deletion strains, locus YNR049C, strain mso1, hits give low values 1 | S. cerevisiae deletion strains, locus YNR052C, strain pop2, hits give low values 0.997 | S. cerevisiae deletion strains, locus YOL012C, strain htz1 0.802 | S. cerevisiae deletion strains, locus YOL147C, strain pex11, hits give low values 0.983 | S. cerevisiae deletion strains, locus YOR001W, strain rrp6, hits give low values 0.967 | S. cerevisiae deletion strains, locus YOR061W, strain CKA2, hits give low values 1.02 | S. cerevisiae deletion strains, locus YOR069W, strain VPS5, hits give low values 1.02 | S. cerevisiae deletion strains, locus YOR070C, strain gyp1, hits give low values 1.01 | S. cerevisiae deletion strains, locus YOR080W, strain dia2, hits give low values 1.01 | S. cerevisiae deletion strains, locus YOR083W, strain WHI5, hits give low values 1 | S. cerevisiae deletion strains, locus YOR106W, strain vam3, hits give low values 1.03 | S. cerevisiae deletion strains, locus YOR136W, strain idh2, hits give low values 0.971 | S. cerevisiae deletion strains, locus YOR144C, strain elg1, hits give low values 0.988 | S. cerevisiae deletion strains, locus YOR184W, strain ser1, hits give low values 0.972 | S. cerevisiae deletion strains, locus YOR231W, strain MKK1, hits give low values 0.951 | S. cerevisiae deletion strains, locus YOR265W, strain rbl2, hits give low values 0.984 | S. cerevisiae deletion strains, locus YOR270C, strain vph1, hits give low values 1.03 | S. cerevisiae deletion strains, locus YOR290C, strain snf2, hits give low values 1.03 | S. cerevisiae deletion strains, locus YOR316C, strain cot1, hits give low values 0.987 | S. cerevisiae deletion strains, locus YPL051W, strain arl3, hits give low values 1 | S. cerevisiae deletion strains, locus YPL055C, strain LGE1, hits give low values 1.02 | S. cerevisiae deletion strains, locus YPL078C, strain atp4, hits give low values 1.04 | S. cerevisiae deletion strains, locus YPL106C, strain sse1, hits give low values 1.06 | S. cerevisiae deletion strains, locus YPL240C, strain hsp82, hits give low values 1.01 | S. cerevisiae deletion strains, locus YPL241C, strain CIN2, hits give low values 1.01 | S. cerevisiae deletion strains, locus YPL256C, strain CLN2, hits give low values 0.945 | S. cerevisiae deletion strains, locus YPR119W, strain clb2, hits give low values 0.982 | S. cerevisiae deletion strains, locus YPR141C, strain kar3, hits give low values 0.999 | S. cerevisiae deletion strains, locus YPR163C, strain tif3, hits give low values 0.991 | S. cerevisiae deletion strains, locus YPR167C, strain met16, hits give low values 0.987 | S. cerevisiae deletion strains, strain wtn01, hits give low values 0.97 | S. cerevisiae strains, strain wild type, hits give low values 1.02
active: S. cerevisiae deletion strains, locus YML032C, strain rad52, hits give low values 0.407 | S. cerevisiae deletion strains, locus YNL250W, strain rad50, hits give low values 0.429
